We go through 42 compounds from PubChem BioAssay.

For assay [1], the target named is Tumor necrosis factor receptor superfamily member 10B (Homo sapiens) (UniProt O14763). Description: viability loss of caspase-8 NB7 cells with TRAIL – with/without TRAIL, luminescence panel, confirmation (AID 651596). The following applies: NB7 neuroblastoma + caspase-8, TRAIL sensitization, NB7 Caspase-8, with TRAIL, mean of runs, at 10 µM, stronger effect = higher value.
Test in assay [2]: as above
The following applies: NB7 neuroblastoma + caspase-8, without TRAIL, NB7 Caspase-8, without TRAIL, mean of runs, at 10 µM.

Molecules are shown by their SMILES.

Sequence of Tumor necrosis factor receptor superfamily member 10B (Homo sapiens) (O14763 whole entry, looked up): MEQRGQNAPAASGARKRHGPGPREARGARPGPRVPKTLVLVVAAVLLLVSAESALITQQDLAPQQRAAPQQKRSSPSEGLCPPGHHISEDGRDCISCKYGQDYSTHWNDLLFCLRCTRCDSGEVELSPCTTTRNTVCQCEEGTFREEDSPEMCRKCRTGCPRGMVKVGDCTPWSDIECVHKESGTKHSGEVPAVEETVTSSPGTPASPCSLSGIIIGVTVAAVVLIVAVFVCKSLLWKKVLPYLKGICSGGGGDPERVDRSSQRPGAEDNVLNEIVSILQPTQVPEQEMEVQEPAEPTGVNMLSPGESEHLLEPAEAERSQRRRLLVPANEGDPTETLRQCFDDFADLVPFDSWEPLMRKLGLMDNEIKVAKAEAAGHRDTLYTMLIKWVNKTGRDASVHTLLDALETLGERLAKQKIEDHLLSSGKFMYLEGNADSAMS

`O=C1CN(C(=O)Cn2ncc(Cl)c(Cl)c2=O)c2ccccc2N1`: the figures for the activity in assay [1] and in assay [2] were 99.4% and 99.5%, respectively.

Regarding `C=CCNC(=S)N/N=C/c1ccc(C(F)(F)F)cc1`, the activity in assay [1] stood at 18.5%; in assay [2], 8.22%.

With `Cc1nc(NC(=O)c2cc3ccccc3o2)sc1C`, the activity stood at 80.8% in assay [1] and 79.8% in assay [2].

As to `CC(C)c1ccc(C(=O)NC2=NCCS2)cc1`, the activity was determined as 63.5% in assay [1] and 67.1% in assay [2].

Turning to `CCOc1ccc(C(=O)Nc2ccc3c(c2)OCCO3)cc1`, the activity in assay [1] was 70.5%; in assay [2] it was 61.4%.

On to `O=C(CSc1ncnc2nc[nH]c12)c1ccc(Cl)cc1`, for which the activity in assay [1] turned out to be 57.6%; in assay [2], 66%.

Take `COc1ccc2oc(C(=O)N3CCc4ccccc43)c(C)c2c1`: the activity in assay [1] worked out at 82.7%; in assay [2], 82.4%.

With `O=C(c1cc(-c2ccc3c(c2)OCO3)on1)N1CCCCC1`, the activity amounted to 53.4% in assay [1] and 48.9% in assay [2].

With `CCOc1ccc(C(=O)O/N=C(\N)c2ccccn2)cc1OCC`, the activity in assay [1] came to 82.3%; in assay [2], 88.9%.

`COc1ccc(/C=C/C(=O)c2c(O)cc(C)oc2=O)c(OC)c1`: the activity in assay [1] turned out to be 91.1%; in assay [2], 92.5%.

Take `CCC(=O)Nc1ccc(C(=O)Cn2ncc(Cl)c(Cl)c2=O)cc1`: the activity in assay [1] was determined as 99.4%; in assay [2], 99.3%.

Regarding `c1cc(-c2cc3cc(N4CCOCC4)ccc3o2)cs1`, the activity in assay [1] was determined as 77.3%; in assay [2], 67.4%.

As for `Cc1nn(-c2ccccc2)c(Cl)c1/C=N/NC(=O)c1[nH]ncc1Br`, the activity in assay [1] amounted to 83.7%; in assay [2], 71.9%.

As to `Oc1cccc(/C=N/Nc2cccc3cccnc23)c1`, the activity came to 48.6% in assay [1] and 34.2% in assay [2].

Consider `NC(CCc1ccccc1)c1csc(NC(=O)Nc2ccccc2Oc2ccccc2)n1` (centres undefined), for which the activity is 79% in assay [1] and 93% in assay [2].

As to `C#Cc1ccccc1OCCCN1CCC(C(O)(c2ccccc2)c2ccccc2)CC1`, the values for the activity in assay [1] and in assay [2] were 97.2% and 94.2%, respectively.

With `Cc1cc(C)nc(NC(=O)/C=C/c2ccc3c(c2)OCO3)c1`, the activity in assay [1] turned out to be 70.2%; in assay [2], 75.5%.

Regarding `Cc1cc(C)n(-c2nc(Nc3ccccc3C(F)(F)F)nc(-n3nc(C)cc3C)n2)n1`, the figures for the activity in assay [1] and in assay [2] were 51.8% and 71.9%, respectively.

Take `CCCOc1ccc(-c2cn3ccccc3n2)cc1[N+](=O)[O-]`: the activity is 57% in assay [1] and 52.1% in assay [2].

On to `Cc1c(C)c2ccc(OCC(=O)Nc3nccs3)cc2oc1=O`, for which the activity in assay [1] came to 58.4%; in assay [2], 57.8%.

For the compound `c1c2c(cc3sc(N4CCOCC4)nc13)OCCO2`, the activity was 66.8% in assay [1] and 75% in assay [2].

With `O=C1c2ccccc2NC(c2ccc3c(c2)OCCO3)N1c1ccc2c(c1)OCCO2` (centres undefined), the results for the activity in assay [1] and in assay [2] were 44.2% and 51.8%, respectively.

`S=C(Nc1ccc(Cl)cc1)c1nc2ccccc2[nH]1`: the activity in assay [1] is 60.6%; in assay [2], 65.9%.

With `COc1ccccc1NC(CC(=O)c1ccccc1)C(=O)OCC(=O)c1ccc(Br)cc1` (centres undefined), the activity in assay [1] was 65.4%; in assay [2], 57.2%.

With `COCCN(C(=O)COC(=O)c1c(NC(C)=O)sc(C)c1C)c1c(N)n(Cc2ccccc2)c(=O)[nH]c1=O`, the activity was found to be 58.8% in assay [1] and 65.8% in assay [2].

Consider `O=C(Nc1ccc2c(c1)OCCO2)c1cc2ccccc2o1`, for which the figures for the activity in assay [1] and in assay [2] were 82% and 76.8%, respectively.

Take `COc1cc2ccccc2cc1C(=O)Nc1sc2c(c1C(N)=O)CCN(C(C)C)C2`: the activity in assay [1] stood at 79.4%; in assay [2] it was 98.2%.

Turning to `O=[N+]([O-])c1ccc(Sc2ccncn2)c([N+](=O)[O-])c1`, the activity in assay [1] is 16.8%; in assay [2], 65.8%.

`CCc1ccc(NC(=O)Nc2cccs2)cc1`: the values for the activity in assay [1] and in assay [2] were 59% and 45.9%, respectively.

For `CCS(=O)(=O)c1ncc(Cl)c(C(=O)Nc2ccc(S(=O)(=O)N(C)c3ccccc3)cc2)n1`, the activity in assay [1] amounted to 99.2%; in assay [2], 99.7%.

In the case of `CCCCNC(=O)c1cn(C)c2ccc(S(=O)(=O)N3CC(C)CC(C)C3)cc2c1=O` (centres undefined), the results for the activity in assay [1] and in assay [2] were 42.1% and 41.5%, respectively.

`C#CCN(C[C@@H]1[C@@H](OC(=O)Nc2cccs2)[C@@H](OC(=O)Nc2cccs2)Cn2c(=O)ccc(=O)n21)S(=O)(=O)c1ccc(C)cc1`: the activity stood at 96.5% in assay [1] and 95.8% in assay [2].

In the case of `Cc1nc2c(-c3ccc(F)cc3)cnn2c(N)c1-c1ccccc1`, the activity in assay [1] came out at 88.4%; in assay [2] it was 86.9%.

As to `Oc1ccc(-c2cnc(-c3ccc(O)cc3)nc2)cc1`, the activity in assay [1] was 88.2%; in assay [2], 93.3%.

Regarding `CCc1ccc2nc(N(CCCN(C)C)C(=O)c3ccc(S(=O)(=O)N4CCCc5ccccc54)cc3)sc2c1`, the values for the activity in assay [1] and in assay [2] were 38.9% and 63.9%, respectively.

As to `COC(=O)CSc1nnc(NC(=O)/C=C\c2ccc3c(c2)OCO3)s1`, the activity in assay [1] came out at 49.5%; in assay [2] it was 66.2%.

`Cc1cc(-c2nc3cc(F)ccc3s2)ccc1N`: the activity was 74.5% in assay [1] and 68.6% in assay [2].

Consider `CCCCNC(=O)c1ccc(Cn2c(=S)[nH]c3c([nH]c4ccc(OC)cc43)c2=O)cc1`, for which the activity in assay [1] came out at 76.7%; in assay [2], 63.2%.

Consider `CCc1ccc(-c2cc3c(=O)n(CC(=O)NCCCN4CCC(Cc5ccccc5)CC4)nc(C)n3n2)cc1`, for which the values for the activity in assay [1] and in assay [2] were 55.9% and 71.5%, respectively.

For `NC(Cc1ccc(Cl)cc1)c1csc(NC(=O)NCC2CCCCC2)n1` (centres undefined), the activity in assay [1] worked out at 58.4%; in assay [2], 88.1%.

Consider `O=C(Nc1nc2c(s1)CCCC2)c1cccs1`, for which the activity was 71.3% in assay [1] and 82.1% in assay [2].

In the case of `C/C(=N\Nc1nc(C)cc(-c2ccccc2)n1)c1cccc(N)c1`, the activity in assay [1] is 41.5%; in assay [2], 32.7%.
